Reference: PubChem BioAssay (EPA / NIEHS)
Active and inactive are the calls of the source. Rule for the calls: active = hit-call score of the fitted dose curve at least 0.9, where 1 is the maximum; inactive = score below 0.9.

experiment: APR_HepG2_MitoMembPot_1hr: Apredica 1-hour HepG2 Assay for Mitochondrial Membrane Potential (AID 2282675); conditions: imaging, actives raise or lower the signal
Procedure: APR_HepG2_1hr is a cell-based, multiplexed-readout assay that uses HepG2, a human liver cell line, with measurements taken at 1 hour after chemical dosing in a 384-well plate.APR_HepG2_MitoMembPot_1hr is one of 10 assay component(s) measured or calculated from the APR_HepG2_1hr assay. It is designed to make measurements of dye binding, a form of membrane potential reporter, as detected with fluorescence intensity signals by HCS Fluorescent Imaging technology.Data from the assay component APR_HepG2_MitoMembPot_1hr was analyzed into 1 assay endpoint. This assay endpoint, APR_HepG2_MitoMembPot_1hr, was analyzed with bidirectional fitting relative to DMSO as the negative control and baseline of activity. Using a type of membrane potential reporter, gain or loss-of-signal activity can be used to understand changes in the signaling. Furthermore, this assay endpoint can be referred to as a primary readout, because this assay has produced multiple assay endpoints where this one serves a signaling function. To generalize the intended target to other relatable targets, this assay endpoint is annotated to the cell morphology intended target family, where the subfamily is organelle conformation.
Cells were treated with dimethyl sulfoxide (DMSO) as a solvent control at a final concentration of 0.5% v/v or with compounds in DMSO with a resulting final DMSO concentration of 0.5% v/v. Compound treatment was done at concentrations of 0.39, 0.78, 1.56, 3.12, 6.24, 12.5, 25, 50, 100, and 200 uM in duplicate on each plate. Cells were treated with compounds for 1, 24, or 72 hr. Carbonyl […] m-chloro-phenylhydrazone (CCCP) and taxol were used as positive controls for mitochondrial function and cytoskeletal stability, respectively; DMSO served as the negative control for this experiment. Cells were fixed by the direct addition of 50 uL formaldehyde in Hank's Balanced Salt Solution (HBSS) to a final concentration of 3.7%. After incubation in the fixation medium for 30 min at room temperature (293-298 K), cells were rinsed twice with HBSS and treated with cell permeabilization buffer (16 uL of 0.5% Triton X-100) for 10 min at room temperature (293-298 K) before labeling. For mitochondrial membrane potential and mitochondrial measurements, pre-fixed cells were incubated with 50 uL of MitoTracker Red CMXRos (Invitrogen) at a concentration of 250 nM for 30 min before fixation. In the remaining cases, post-fixed cells were labeled by incubation with a multiplexed mixture of primary antibodies in HBSS for 60 min at room temperature (293-298 K) to detect immunoreactivity of c-Jun (1:500), phospho-histone H3 (1:100), phospho-histone H2A.x (1:200), p53 (1:400), alpha-tubulin (1:200) and Hoechst 33342 (2 ug/mL). Cells were labeled for multiplexed imaging on two separate plates: a) Hoechst 33342, MitoTracker Red, phospho-histone H3, and alpha-tubulin, and b) Hoechst 33342, phospho-histone H2A.x, and c-Jun. A final rinse with HBSS (50 uL) was performed before analysis. The primary and secondary antibodies for the proteins were phospho-histone H3 (rabbit anti-phospho-histone H3 and FITC-donkey anti-rabbit IgG), phospho-histone H2A.x (mouse anti-phospho-histone H2A.x and FITC-donkey anti-mouse IgG), c-Jun (rabbit anti-phospho-c-Jun and Cy3-donkey anti-rabbit IgG), p53 (sheep anti-p53 and Cy5-donkey anti-sheep IgG), alpha-tubulin (mouse anti-alpha-tubulin and Cy5-donkey anti-mouse IgG). These antibodies are available as the CellCiphr HepG2 assay kit (Millipore).Digital images of each well were captured using a Cellomics ArrayScan VTI (Thermo Scientific Cellomics) (0.8 NA objective, 0.63x optical coupler, and XF-93 filter set) at 20x magnification. The images were acquired using the autofocus feature of the ArrayScan instrument, which entails the following steps. First, the camera focuses on channel 1 (Hoechst 33342), where nuclei are identified. Second, a Z offset of 1 um is used for capturing mitochondria (MitoTracker Red). […]

Structure (SMILES) | outcome | AC50
CC(C)N1C(=O)c2ccccc2NS1(=O)=O | inactive | –
COC(=O)c1c(C(F)F)nc(C(F)(F)F)c(C2=NCCS2)c1CC(C)C | inactive | –
CCN(CC)c1nc(C)cc(OP(=S)(OC)OC)n1 | inactive | –
COc1ccc(-c2ccccc2)cc1NNC(=O)OC(C)C | inactive | –
CNC(=O)N(C)c1nnc(C(C)(C)C)s1 | inactive | –
CC(C)Oc1cccc(NC(=O)c2ccccc2C(F)(F)F)c1 | inactive | –
CNC(=O)Oc1cccc2ccccc12 | inactive | –
Nc1c(Cl)c(F)nc(OCC(=O)O)c1Cl | inactive | –
Cn1c(-c2ccccc2)cc(-c2ccccc2)[n+]1C | inactive | –
CCCCC(C#N)(Cn1cncn1)c1ccc(Cl)cc1 (stereo not given) | inactive | –
CCOc1nc(F)cc2nc(S(=O)(=O)Nc3c(Cl)cccc3Cl)nn12 | inactive | –
OC(c1ccc(Cl)cc1)(c1ccc(Cl)cc1)C(Cl)(Cl)Cl | – | 34.2 µM (active)
CCOc1cc(C(C)(C)C)ccc1C1COC(c2c(F)cccc2F)=N1 (stereo not given) | – | 100 µM (active)
CC(C)N1C(=O)N(c2ccccc2)CSC1=NC(C)(C)C | – | 114 µM (active)
N#Cc1c(Cl)cccc1Cl | inactive | –
COCC(C)N(C(=O)CCl)c1c(C)csc1C (stereo not given) | inactive | –
C=CCOC(=O)C(C)(C)OC(=O)c1cc(-n2c(=O)cc(C(F)(F)F)n(C)c2=O)ccc1Cl | inactive | –
O=C(Nc1ccccc1-c1ccc(Cl)cc1)c1cccnc1Cl | inactive | –
CC1(C)CCC(=Cc2ccc(Cl)cc2)C1(O)Cn1cncn1 (stereo not given) | inactive | –
CS(=O)(=O)c1cc(C(F)(F)F)ccc1C(=O)c1cnoc1C1CC1 | inactive | –

Structure (SMILES) | outcome | AC50
N#CN=C1SCCN1Cc1ccc(Cl)nc1 | inactive | –
CCOP(=O)(OCC)Oc1nc(Cl)c(Cl)cc1Cl | inactive | –
Clc1cccc(C(Cl)(Cl)Cl)n1 | inactive | –
Nc1c(Cl)c(Cl)nc(C(=O)O)c1Cl | inactive | –
CCCC(=NOCC)C1=C(O)CC(CC(C)SCC)CC1=O (stereo not given) | inactive | –
CCNC(=O)NC(=O)C(C#N)=NOC | inactive | –
Cc1ccc(N=CN(C)C=Nc2ccc(C)cc2C)c(C)c1 | – | 108 µM (active)
CCCN(CC)CC1COC2(CCC(C(C)(C)C)CC2)O1 (stereo not given) | inactive | –
CCCCOCN(C(=O)CCl)c1c(CC)cccc1CC | inactive | –
COP(=O)(OC)O/C(C)=C/C(=O)N(C)C | inactive | –
Cc1nc(N(C)C)nc(OC(=O)N(C)C)c1C | inactive | –
Cc1cnc(C2=NC(C)(C(C)C)C(=O)N2)c(C(=O)O)c1 (stereo not given) | inactive | –
COCc1cnc(C2=NC(C)(C(C)C)C(=O)N2)c(C(=O)O)c1 (stereo not given) | inactive | –
CCOP(=S)(OCC)Oc1nc(Cl)n(C(C)C)n1 | inactive | –
CSC(=O)c1c(C(F)F)nc(C(F)(F)F)c(C(=O)SC)c1CC(C)C | inactive | –
CCSC(=O)N1CCCCCC1 | inactive | –
CN=C=S | inactive | –
CCCCC(O)(Cn1cncn1)c1ccc(Cl)cc1Cl (stereo not given) | inactive | –
O=C1C2CC=CCC2C(=O)N1SC(Cl)(Cl)Cl (stereo not given) | inactive | –
O=P(O)(O)CCCl | inactive | –
